# Source: the supplement of paper PMC9135407
# “And” between values parts separate entries of the source, which are not always exact repeats. Equal entries are not always repeated. Structures can show the parent of a compound that is named as a salt. Out of some 5,800 compounds screened, about 620 (11%) showed activity. What follows is part of a selection rich in actives, with near analogues and random picks from the rest. Unmarked numbers belong to inactive results.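 How the source made its calls: active = score above a cut-off or among the top three wells of a plate; in these data no inactive exceeds 0.85.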
# Tested on: primary human hepatic stellate cells (donor 1)
# Assay: scaled lipid accumulation score (0 = DMSO-like, 1 = nortriptyline-like); higher = stronger HSC inactivation (lipid re-accumulation), active = hit call of the paper
# Conditions: 48 h
# [1] = library stock concentration: 1 mM
# [2] = library stock concentration: 80 uM
# [3] = library stock concentration: 400 uM
# [4] = library stock concentration: 2 mM
# [5] = library stock concentration: 3.33 mM
# [6] = library stock concentration: 10 mM
structure (smiles),measurement,setting,value
COc1ccc2c(c1)c(CC(=O)NCCc1ccccc1)c(C)n2C(=O)c1ccc(Cl)cc1 [N-(2-phenylethyl)-Indomethacin amide],scaled lipid accumulation score,[1],0.049
O=c1ncn2nc(Sc3ccc(F)cc3F)ccc2c1-c1c(Cl)cccc1Cl,scaled lipid accumulation score,[2],0.019
same,scaled lipid accumulation score,[3],0.039
same,scaled lipid accumulation score,[4],0.129
same,scaled lipid accumulation score,[5],0.019
same,scaled lipid accumulation score,[6],≤ 0 and 0.119
C[C@@H](O)[C@H]1C(=O)N2C(C(=O)OCOC(=O)C(C)(C)C)=C(SC3CN(C4=NCCS4)C3)[C@H](C)[C@H]12 [Tebipenem Pivoxil],scaled lipid accumulation score,[5],≤ 0
same,scaled lipid accumulation score,[6],≤ 0
"O=P(O)(O)O[C@H]1[C@@H](O)[C@H](O)[C@@H](OP(=O)(O)O)[C@H](OP(=O)(O)O)[C@H]1O [D-myo-Inositol-2,4,5-triphosphate (sodium salt)]",scaled lipid accumulation score,[1],≤ 0
O=C1C(Cl)=C(N2C(=O)CCC2=O)C(=O)c2ccccc21 [MEK Inhibitor II],scaled lipid accumulation score,[5],0.073
CCCCCCCCCCCCCC(=O)OCC [Myristic Acid ethyl ester],scaled lipid accumulation score,[1],0.028
COc1cc2ncnc(Nc3ccc(Cl)cc3F)c2cc1OC,scaled lipid accumulation score,[5],≤ 0
same,scaled lipid accumulation score,[6],≤ 0 and ≤ -0.001
COc1cc2c(Nc3ccc(Br)cc3F)ncnc2cc1OCC1CCN(C)CC1 [Vandetanib],scaled lipid accumulation score,[4],1.27 (active)
same,scaled lipid accumulation score,[6],1.66 (active)
COc1cc2/c(=N/c3ccc(Br)cc3F)nc[nH]c2cc1OCC1CCN(C)CC1 [Vandetanib],scaled lipid accumulation score,[2],0.09
same,scaled lipid accumulation score,[3],0.381
"COc1cc2/c(=N/c3ccc(Br)cc3F)nc[nH]c2cc1OCC1CCN(C)CC1 [Vandetanib  (ZD6474, Zactima) (10 mM)]",scaled lipid accumulation score,[6],0.445
COc1cc2ncnc(Nc3ccc(O)c(Br)c3)c2cc1OC,scaled lipid accumulation score,[5],≤ 0
same,scaled lipid accumulation score,[6],≤ 0
C=CC(=O)N1CCC(Oc2cc3c(Nc4ccc(Cl)c(Cl)c4F)ncnc3cc2OC)CC1 [Poziotinib],scaled lipid accumulation score,[2],0.111
same,scaled lipid accumulation score,[3],0.281
same,scaled lipid accumulation score,[4],0.059
same,scaled lipid accumulation score,[6],0.72
COc1cc2c(Nc3ccc(Br)cc3F)ncnc2cc1OCC1CCN(C)CC1 [Vandetanib (ZD6474)],scaled lipid accumulation score,[5],1.18 (active)
"COc1cc2c(Nc3ccc(Br)cc3F)ncnc2cc1OCC1CCN(C)CC1 [Vandetanib  (ZD6474, Zactima) (0.4 mM)]",scaled lipid accumulation score,[3],1.1 (active)
"COc1cc2c(Nc3ccc(Br)cc3F)ncnc2cc1OCC1CCN(C)CC1 [Vandetanib  (ZD6474, Zactima) (2 mM)]",scaled lipid accumulation score,[4],0.855 (active)
COc1cc2ncnc(Nc3ccc(O)c(Br)c3)c2cc1OC [JAK3 Inhibitor II],scaled lipid accumulation score,[5],≤ 0
COc1cc2/c(=N/c3ccc(Br)cc3F)nc[nH]c2cc1OCC1CCN(C)CC1 [Vandetanib (ZD6474)],scaled lipid accumulation score,[6],0.754
COc1c2ccoc2nc2c(OC)c(OCC(O)C(C)(C)O)ccc12 (stereo not given) [Evoxine],scaled lipid accumulation score,,≤ 0
COc1ccc(CCN(C)CCCC(C#N)(c2ccc(OC)c(OC)c2)C(C)C)cc1OC (stereo not given) [Verapamyl hydrochloride],scaled lipid accumulation score,,0.545
COc1ccc(CCN(C)CCCC(C#N)(c2ccc(OC)c(OC)c2)C(C)C)cc1OC (stereo not given) [Verapamil],scaled lipid accumulation score,library stock concentration: 4.4 mM,0.416
COc1ccc(CCN(C)CCCC(C#N)(c2ccc(OC)c(OC)c2)C(C)C)cc1OC (stereo not given) [Verapamil HCl],scaled lipid accumulation score,[5],0.332
same,scaled lipid accumulation score,[6],0.536
COc1ccc(CCN(C)CCCC(C#N)(c2ccc(OC)c(OC)c2)C(C)C)cc1OC (stereo not given) [Verapamil hydrochloride],scaled lipid accumulation score,[6],0.587
O=C(O)Cc1c2ccccc2n2c1[nH]c(=O)c1ccccc12,scaled lipid accumulation score,[2],≤ -0.001
same,scaled lipid accumulation score,[3],≤ -0.001
same,scaled lipid accumulation score,[4],≤ -0.001
same,scaled lipid accumulation score,[6],≤ -0.001
CCCCC[C@H](O)/C=C/[C@H]1C(=O)C[C@H](O)[C@@H]1C/C=C\CCCC(=O)OC [Prostaglandin D2 methyl ester],scaled lipid accumulation score,[1],≤ 0
CNCc1cc(-c2ccccc2F)n(S(=O)(=O)c2cccnc2)c1,scaled lipid accumulation score,[5],0.046
same,scaled lipid accumulation score,[6],0.471
CC(C)=CCC/C(C)=C/CC/C(C)=C/CC[C@]1(C)CCc2c(C)c(O)c(C)c(C)c2O1 [.alpha.-Tocotrienol],scaled lipid accumulation score,[1],0.026
CCCc1c(OCC(O)COc2ccc3c(=O)cc(C(=O)O)oc3c2CCC)ccc(C(C)=O)c1O (stereo not given),scaled lipid accumulation score,[6],≤ -0.001
c1ccc2[nH]cnc2c1 [DRB (Benzimidazole)],scaled lipid accumulation score,library stock concentration: 15.7 mM,0.081
Clc1ccc(C2(c3ccc(-c4cn[nH]c4)cc3)CCNCC2)cc1 [listing 1 of 3 here],scaled lipid accumulation score,[5],1.22 (active)
Clc1ccc(C2(c3ccc(-c4cn[nH]c4)cc3)CCNCC2)cc1 [listing 2 of 3 here],scaled lipid accumulation score,[4],0.95 (active)
same,scaled lipid accumulation score,[6],1.16 (active)
Clc1ccc(C2(c3ccc(-c4cn[nH]c4)cc3)CCNCC2)cc1 [listing 3 of 3 here],scaled lipid accumulation score,[2],0.375
same,scaled lipid accumulation score,[3],0.622
same,scaled lipid accumulation score,[6],0.425
C[n+]1ccccc1C=NO [Pralidoxime mesylate],scaled lipid accumulation score,[6],0.016
O=C1C2CC3CC1CC(O)(C3)C2,scaled lipid accumulation score,[6],0.163
"N[C@H](C(=O)O)[C@H]1C[C@@H]1C(=O)O [(2S,1'S,2'S)-2-(carboxycyclopropyl)glycine]",scaled lipid accumulation score,[6],0.17
CCOC(=O)C1=C(COCCN)NC(C)=C(C(=O)OC)C1c1ccccc1Cl (stereo not given) [Amlodipine],scaled lipid accumulation score,[5],0.492
same,scaled lipid accumulation score,library stock concentration: 4.9 mM,≤ -0.006
same,scaled lipid accumulation score,[6],0.33
CCO/C(O)=C1\C(COCCN)=NC(C)=C(C(=O)OC)C1c1ccccc1Cl (stereo not given),scaled lipid accumulation score,[6],1.38 (active)
CCCC(=O)OCOC(=O)C1=C(C)NC(C)=C(C(=O)OC)C1c1cccc(Cl)c1Cl (stereo not given) [Clevidipine Butyrate],scaled lipid accumulation score,[5],≤ 0
same,scaled lipid accumulation score,[6],≤ 0
CCO/C(O)=C1\C(C)=NC(c2ccccc2)=C(C(=O)OCc2ccc([N+](=O)[O-])cc2)C1C#Cc1ccccc1 (stereo not given),scaled lipid accumulation score,[6],≤ 0
COC(=O)C1=C(C)NC(C)=C(C(=O)OCCSc2ccccc2)C1C (stereo not given),scaled lipid accumulation score,[6],0.111
same,scaled lipid accumulation score,library stock concentration: 13.8 mM,0.203
CCOC(=O)C1=C(C)NC(C)=C(C(=O)OC)C1c1cccc(Cl)c1Cl (stereo not given) [Felodipine] [listing 1 of 2 here],scaled lipid accumulation score,,0.05
same,scaled lipid accumulation score,[5],≤ 0
same,scaled lipid accumulation score,library stock concentration: 5.2 mM,0.028
same,scaled lipid accumulation score,[6],≤ 0
CCOC(=O)C1=C(C)NC(C)=C(C(=O)OC)C1c1cccc(Cl)c1Cl (stereo not given) [Felodipine] [listing 2 of 2 here],scaled lipid accumulation score,[6],0.931 (active)
CCOC(=O)C1=C(COCCN)NC(C)=C(C(=O)OC)C1c1ccccc1Cl (stereo not given) [Amlodipine besylate],scaled lipid accumulation score,library stock concentration: 3.5 mM,≤ 0
CCOC(=O)C1=C(COCCN)NC(C)=C(C(=O)OC)C1c1ccccc1Cl.O=S(=O)(O)c1ccccc1 (stereo not given) [Amlodipine besylate],scaled lipid accumulation score,[6],1.02 (active)
